The text below walks through data of PubChem BioAssay (EPA / NIEHS).

The source made the active and inactive calls. The calls were made as follows: active = hit-call score of the fitted dose curve at least 0.9, where 1 is the maximum; inactive = score below 0.9.

Read-out in the experiment: Phosphatase and tensin (PTEN), PTEN (gene 5728)
Kind of experiment: LTEA_HepaRG_PTEN: Life Technologies and Expression Analysis (LTEA) Assay for Phosphatase and tensin (PTEN) using HepaRG (AID 2283523). The conditions noted are these: mRNA level, 48 h; actives raise or lower the signal. As for the experimental part: LTEA_HepaRG is a cell based, multiplexed-readout assay that uses HepaRG, a human liver cell line, with measurements taken at 48 hours after chemical dosing on a 96-well plate.LTEA_HepaRG_PTEN is one of 102 assay component(s) measured in the LTEA HepaRG cell culture assay. It is a marker of Cell proliferation, survival, death.Data from the assay component LTEA_HepaRG_PTEN was analyzed into 1 endpoint. This assay endpoint, LTEA_HepaRG_PTEN, was analyzed with bidirectional fitting relative to DMSO as the negative control and baseline of activity. Using a type of inducible reporter, measures of mRNA induction for gain or loss-of-signal activity can be used to understand regulation of transcription factor activity. To generalize the intended target to other relatable targets, this assay endpoint is annotated to the phosphatase intended target family, where the subfamily is dual-specific phosphatase.
A total of 1060 chemcials from the ToxCast library were tested in eight-point concentration-response experiments. Cell culture and cytotoxicity assays were conducted at Thermo Fisher Scientific's Custom Services facility (Madison, WI). A single lot of human HepaRG cells (Thermo Fisher Scientific, Frederick, MD) was used for the cell culture experiments. 96-well format collagen type I coated plates of human HepaRG cells were prepared using established methods. Briefly, cryopreserved HepaRG cells were thawed, plated at a density of approximately 100,000 cells/well in HepaRG Thaw, Plate, and General Purpose media (HPRG770, Thermo Fisher Scientific), and incubated for 48 hours. 0.5% DMSO was selected as vehicle control to balance the requisite need of DMSO in HepaRG cultures to maintain differentiation (for example, baseline metabolism, proportions of hepatocytes vs. cholangiocytes), while enabling further hepatic receptor pathway activation (for example, PXR and CAR) in response to chemical exposure. 48 hours after plating, the culture medium was replaced with HepaRG Serum-Free Incudtion Media. Cells were exposed to each test chemical in duplicate and maintained in CO2 incubators for another 48 hours. Chemical plates were thawed to room temperature and 200x concentrations of treatment groups were prepared. 8-point conentration-reponse curves were made with the highest exposure at 100 uM, followed by half-log dilutions, all in 0.5% DMSO. Each test plate contained variouse controls, induction positive controls (1mM phenobarbital), cytotoxicity positive controls ([…] aflatoxin B1), vehicle controls (0.5% DMSO), and total lysis controls (0.5% DMSO). Cell morphology images were taken using an Essen IncuCyte FLR automated microscope, with six 96-well plates imaged in about 24 minutes. Images were captured and exported and JPEG files. Spent culture media was transfered to black-well plates for the LDH assay, and remaining media was sorted at -80 C for later use. Cells were treated with RLT buffer and frozen until shipped for gene expression analysis. Total RNA was isolated from the cell suspension in 75 uL of Buffer RLT (Qiagen, Germantown, MD 20874) by Quintiles/Expression Analysis (Durham, NC) using a custom isolation procedure. Total RNA from each plate well was transferred to a preamplification plate. Fluidigm's 96.96 Dynamic ArrayTM (Fluidigm, Amsterdam, the Netherlands) technology was used for gene expression analyses by quantitative reverse transcription polymerase chain reaction (qRT-PCR, performed by Quintiles/Expression Analysis, Durham, NC)89. Standard TaqManTM Assays (Applied Biosystems/ThermoFisher Scientific, Foster City, CA) were used to assess the expression of 93 genes selected based on their selectivity and sensitivity to important hepatic receptors known to be modulated by environmental chemicals; importance in human hepatocyte functionality; and hepatotoxicity. […]
In the case of `OCCCl`, the compound was classed as inactive. As for `COC(=O)c1ccccc1N`, the outcome was inactive. One may read the AC50 as the concentration giving half of the maximal activity seen. As to `O=C1CCCO1`, the AC50 is 82.9 µM (active). `CCCCOC(=O)c1ccccc1C(=O)OCc1ccccc1`: the compound was classed as inactive. Still for that read-out and setting: then `O=Cc1ccco1`, with “inactive”. Same read-out and setting: then `OCCOCCO`, with “inactive”. The same measure, in the same setting: then `CCCSC(=O)N(CCC)CCC`, with “inactive”; and `[As]#[In]`, with “inactive”.

In the case of `Cc1ccc([N+](=O)[O-])cc1`, the compound was classed as inactive. Still for that read-out and setting: then `CN(C)c1ccc(C(=O)c2ccc(N(C)C)cc2)cc1`, with “inactive”; and `Clc1ccccc1Cl`, with “inactive”; and `Cc1ccc(N)c(N)c1`, with “inactive”. The same measure, in the same setting: to `Clc1ccc(C(c2ccc(Cl)cc2)C(Cl)Cl)cc1` belongs “inactive”; to `N#CC(Br)(Br)C(N)=O`, “inactive”.

Regarding `CN(C)C(=O)Nc1ccc(Cl)cc1`, the call was inactive. With `O=P(OCCCl)(OCCCl)OCCCl`, the compound was called inactive. The same measure, in the same setting: then `CCOC(=O)[C@]1(c2ccccc2)Oc2ccccc2[C@@H]1N`, with “inactive”.

Take `Oc1ccc2ccc3cccc4ccc1c2c34`: the outcome was inactive. Same read-out and setting: to `CC(C)COC(=O)c1ccccc1C(=O)OCC(C)C` belongs “inactive”. For the compound `CCC12COCN1COC2`, the outcome was inactive. On the same count and under the same terms, then `c1ccc2c(c1)oc1ccccc12`, with “inactive”; and `c1ccc2c(c1)-c1cccc3cccc-2c13`, with “inactive”; and `CC(C)(C)C(O)(CCc1ccc(Cl)cc1)Cn1cncn1` (stereo not given), with “inactive”. In the case of `COc1cc(C=O)cc2c1[C@H](COC(N)=O)[C@]1(OC(C)=O)ON2C[C@H]2[C@@H]1N2C(C)=O`, the AC50 was 29.9 µM (active). The same measure, in the same setting: to `Cc1cc(N=Nc2ccccc2C)ccc1N` belongs 4.12 µM (active). As for `O=[N+]([O-])C(Br)(CO)CO`, the result was inactive.

With `CS(=O)(=O)NC(=O)c1cc(Oc2ccc(C(F)(F)F)cc2Cl)ccc1[N+](=O)[O-]`, the result was inactive. On the same count and under the same terms, to `ClC1=C(Cl)C2(Cl)C3C(Cl)C=CC3C1(Cl)C2(Cl)Cl` (stereo not given) belongs “inactive”; to `CCC(C)c1ccc(O)cc1` (stereo not given), “inactive”; to `O=[N+]([O-])c1ccc(Oc2ccc(Cl)cc2Cl)cc1`, “inactive”. Same read-out and setting: then `CC(C)(O)c1cnn2c(-c3ccc(F)c(-c4c(F)cccc4C#N)c3)cnc2n1`, with “inactive”; and `ClCCOCCCl`, with “inactive”; and `C1=Cc2cccc3cccc1c23`, with “inactive”.

Consider `O=C(O)C1C2CCC(O2)C1C(=O)O` (stereo not given), for which the call was inactive. On the same count and under the same terms, to `CCNS(=O)(=O)C(F)(F)C(F)(F)C(F)(F)C(F)(F)C(F)(F)C(F)(F)C(F)(F)C(F)(F)F` belongs “inactive”. For the compound `Clc1ccc(C(c2ccc(Cl)cc2)C(Cl)(Cl)Cl)cc1`, the call was inactive. Same read-out and setting: to `Oc1ccccc1Cl` belongs “inactive”; to `[Cl-].[Cl-].[Hg+2]`, “inactive”; to `CCCCCCCCOC(=O)c1ccc(C(=O)OCCCCCCCC)c(C(=O)OCCCCCCCC)c1`, “inactive”. On the same count and under the same terms, to `C=CCc1ccc2c(c1)OCO2` belongs “inactive”.
